Source: PubChem BioAssay
tim23-1 inh: growth inhibitors of tim23-1 mutant yeast, primary screen, luminescence, uHTS | S. cerevisiae tim23-1 growth, BacTiter-Glo luminescence, 24 h | inhibition, % at 20 µM | hit rate 1.3% among 330,000 | AID 463212, 2010;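 active = growth inhibition of the mutant yeast at or above 50%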;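 also: temperature-sensitive mutant grown at 25 °C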
PfHsp90 yeast 2: growth inhibition of PfHsp90-expressing yeast, primary screen, antimalarial PfHsp90 inhibitor project, S. cerevisiae, BacTiter-Glo luminescence, single point, set 2 | hit rate 0.32% among 310,000 | inhibition, % at 9.4 µM | BacTiter-Glo ATP, 48 h; yeast lacking PDR1 and PDR3 efflux regulators;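 active = every replicate shows inhibition above about 80%, whatever the replicate mean, limit read from the data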
tim10-1 inh: growth inhibitors of tim10-1 mutant yeast, primary screen, luminescence, uHTS; hit rate 2.2% among 330,000; AID 463190, 2010; inhibition, % at 20 µM; S. cerevisiae tim10-1 ts strain growth, BacTiter-Glo, 24 h;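 active = inhibition of at least 40%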;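 also: mutant grown at 25 °C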
TIM10 inh: growth inhibitors of isogenic TIM10 control yeast, primary screen, counter-screen for tim10-1 yeast inhibitor project, luminescence, uHTS; S. cerevisiae TIM10 strain growth, BacTiter-Glo luminescence, 24 h; inhibition, % at 10 µM; hit rate 1.4% among 330,000; AID 463195, 2010;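 active = inhibition of 40% or more at the single tested concentration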;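 also: wild-type TIM10 isogenic control strain grown at permissive 25 °C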
NLRP3 yeast inh: NALP3 inflammasome inhibitors in reconstituted yeast, primary screen, luminescence, uHTS; Yeast reconstituted NLRP3/ASC/caspase-1, beta-gal luminescence, 24 h; inhibition, % at 10 µM; hit rate 0.39% among 330,000; AID 2825, 2010;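 active = inhibition of 50% or more; inactive = inhibition below 50%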
tim10-1 conf: growth inhibitors of tim10-1 mutant yeast, confirmation, single concentration, luminescence, S. cerevisiae. shares compounds with tim10-1 inh. S. cerevisiae tim10-1 ts strain growth, BacTiter-Glo, 24 h. inhibition, % at 20 µM. hit rate 56% among 7,400. AID 463213, 2010;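 active = inhibition of yeast growth at or above a set limit in either of two repeat tests at 20 µM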;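 also: tim10-1 mutant grown at permissive 25 °C to find synthetic lethal compounds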
Large screens that a line does not name were inactive (follow-up assays come after a bar, where shown). Shown are actives, neighbours in structure and some others; about 3.7% of the full set was active somewhere.

CN1/C(=C\C(=O)c2ccco2)c2ccccc2CC1(C)C	tim10-1 inh 47 | tim10-1 conf inactive
Cc1nc(N2CCC(C)CC2)c2c(C)c(C(=O)Nc3ccc4c(c3)OCCO4)sc2n1	tim10-1 inh 41.5 | tim10-1 conf inactive
C=C(C1=CCN(S(=O)(=O)C(C)(C)C)[C@@H]1CCO)c1ccccc1	none (no result: tim23-1 inh, tim10-1 inh, TIM10 inh, NLRP3 yeast inh)
COc1ccc(/C=C/C(=O)c2nc3ccccc3n2CC(=O)c2ccc(OC)cc2)cc1	tim10-1 inh 41 | tim10-1 conf 37
O=C1C2C(C(=O)N1CCN1CCN(Cc3ccc([N+](=O)[O-])cc3)CC1)[C@H]1C=C[C@@H]2C1 (stereo not given in full)	none
Cc1ccc(C(=O)Nc2sc3c(c2C(=O)O)CCCCC3)o1	tim10-1 inh 41 | tim10-1 conf 35
COc1cc(C(C)=O)ccc1OCC(=O)Nc1ccc2nc(C)sc2c1	none
COCC(=O)OCC(=O)N1N=C(c2ccc(Cl)cc2)CC1c1ccco1 (stereo not given)	none (no result: PfHsp90 yeast 2)
CCCOc1cccc(-c2cc(-c3n[nH]c(=S)n3CC)c3ccccc3n2)c1	tim10-1 inh 43.4 | tim10-1 conf 32.2
O=C(CSc1nnc(-c2ccccc2)n1-c1ccccc1)c1cccs1	tim10-1 inh 46.0 (no result: PfHsp90 yeast 2) | tim10-1 conf inactive
COc1ccc(OC)c(C2=NS(=O)(=O)N(C)C(C(=O)Nc3ccc(F)cc3F)=C2)c1	tim10-1 inh 42.0 | tim10-1 conf inactive
COC(=O)c1ccccc1NC(=O)CN1C(=O)c2ccccc2C1=O	none (no result: PfHsp90 yeast 2)
CC(=O)Nc1ccc(OS(=O)(=O)c2c(C)cc(C)cc2C)cc1	tim10-1 inh 46 | tim10-1 conf 31
O=C1Cc2cc(S(=O)(=O)N3CCNCC3)ccc2N1	none
N#Cc1c(-n2cccc2/C=N/O)sc2c1CCCC2	tim10-1 inh 41 | tim10-1 conf 43
Cc1c(Cc2ccccc2)c(=O)oc2cc(OCC(=O)N3CCC(C(N)=O)CC3)ccc12	none
COc1ccc(C)c2sc(N(CCN(C)C)C(=O)c3ccc4ccccc4c3)nc12	tim10-1 inh 44.1 | tim10-1 conf inactive
CCCCCCCCNS(=O)(=O)CCNCc1ccc(OC)cc1	none (no result: tim23-1 inh, tim10-1 inh, TIM10 inh, NLRP3 yeast inh)
Cc1c(C(=O)NC2CCCc3ccccc32)oc2ccccc12 (stereo not given)	tim10-1 inh 45 | tim10-1 conf 38
N#Cc1c(-c2ccccc2)nc(SCc2ccc(Cl)cc2)[nH]c1=O	none
COc1cc(C2OC(=O)C3C(c4ccc(OC(C)=O)c(OC)c4)OC(=O)C23)ccc1OC(C)=O (stereo not given)	none
CCN(CC)CCCN=Cc1c(-c2ccccc2)[nH]n(-c2nc3ccccc3s2)c1=O	none
Cc1csc(NC(=O)c2ccc(C)c(S(=O)(=O)N3CCOCC3)c2)n1	tim10-1 inh 41 (no result: PfHsp90 yeast 2) | tim10-1 conf inactive
COc1ccc(C)cc1NC(=O)c1cc(S(=O)(=O)N2CCC3(CC2)OCCO3)ccc1F	tim10-1 inh 46 | tim10-1 conf inactive
CN(C)CCC(=O)C(Cc1ccccc1)c1ccccc1 (stereo not given)	tim10-1 inh 45 | tim10-1 conf 45
CS(=O)(=O)N1CCN(c2nnc(-c3ccccc3)c3ccccc23)CC1	none
CC1CCC(NC(=O)c2cc3c(=O)n(C)c4ccccc4c3n2C)CC1 (stereo not given)	tim10-1 inh 40 (no result: PfHsp90 yeast 2) | tim10-1 conf inactive
O=C(Nc1cccc(-c2cccc(F)c2)c1)C1CCN(C2CCOCC2)CC1	tim10-1 inh 43 | tim10-1 conf inactive
CCCC(=O)NC(c1ccco1)c1cc(Cl)c2cccnc2c1O (stereo not given)	PfHsp90 yeast 2 105, tim10-1 inh 50 | tim10-1 conf inactive
CC(=O)c1cccc(NC(=O)COC(=O)CC2CC3CCC2C3)c1 (stereo not given)	none
Cc1ccc(O)c(C2=Nc3ccccc3N=C(c3cccc([N+](=O)[O-])c3)C2)c1	tim10-1 inh 40 | tim10-1 conf inactive
Cc1ccc2c(c1)NC(=O)[C@@]1(C)[C@@H](c3ccccc3)[C@H]3COc4ccccc4[C@@H]3N1C2=O	none
COc1ccc(C/C(N)=N/OC(=O)Cc2ccccc2)cc1OC	none
Clc1ccc2c(c1)-c1nnc(Br)n1-c1ccccc1S2	tim10-1 inh 47.5 | tim10-1 conf inactive
CCCCN(CC)C(=O)Cn1ncc2c3ccccc3n(CCC)c2c1=O	none
c1cncc(-c2nc(NCc3ccco3)c3ccccc3n2)c1	tim10-1 inh 41 | tim10-1 conf 37
O=C(/C=C/c1ccccc1F)c1cccc([N+](=O)[O-])c1	tim10-1 inh 51.4 | tim10-1 conf 47.9
COc1cc(/C=C/C(=O)c2cccc([N+](=O)[O-])c2)cc(OC)c1OC	tim10-1 inh 53.5 | tim10-1 conf 41.2
CCN(CC)S(=O)(=O)c1cccc(NC(=O)c2ccc(SC)cc2OC)c1	tim10-1 inh 43 | tim10-1 conf 37
CCOC(=O)/C(C#N)=C1/CCCCCN1C	none
Cc1cccc(CNC(=O)C2CCC(=O)N(CCc3cccc(F)c3)C2)n1 (stereo not given)	none
Cc1sc(N/N=C/c2ccco2)nc1-c1ccccc1	tim10-1 inh 43 | tim10-1 conf inactive
COc1ccc(N=Nc2cc(C)ccc2O)cc1	none
O=C(CS(=O)(=O)c1ccccc1)c1cc2ccccc2oc1=O	tim10-1 inh 42 | tim10-1 conf inactive
CC[C@@H]1CC=C[C@H]2[C@H]1C(=O)N(Cc1ccccc1)[C@H]2c1ccc(OC)c(Cl)c1	tim10-1 inh 43 | tim10-1 conf inactive
O=S(=O)(NCc1csc(-c2cccs2)n1)c1ccc(Cl)cc1	none
Oc1cc2ccccc2nc1-c1ccccc1Cl	none
S=c1[nH]nc(COc2cccc3ccccc23)n1Cc1ccccc1	none
CCOc1ccc(CN(C)C(=O)CNC(=O)Cc2cccc3ccccc23)cc1	none
CCOc1ccc2[nH]c3nc(SCC(=O)NCC4CCCO4)nnc3c2c1 (stereo not given)	none
CCCOc1ccc(C(=O)NNC(=S)NC(=O)c2cc(-c3ccc(Cl)cc3)nc3ccccc23)cc1	tim10-1 inh 46.3 | tim10-1 conf 35.9
O=C(NCCc1cccnc1)c1cc(COc2ccc(F)cc2Cl)on1	tim10-1 inh 45 | tim10-1 conf inactive
Cc1cc(C)c(CSc2ncc(-c3ccc([N+](=O)[O-])cc3)[nH]2)c(C)c1	tim10-1 inh 45 | tim10-1 conf 34
O=C(Nc1cccc2ccccc12)c1ccc([N+](=O)[O-])s1	none
